BJeLR viability – kills HRASV12-expressing BJeLR cells; BJeLR (HRASV12) viability, CellTiter-Glo ATP luminescence, 48 h; inhibition, % (no concentration beside the values); 300,000 compounds, 0.17% hits; AID 1554; in the data active means inhibition above about 50%
PrPC TRFRET – reduces human prion protein on the cell surface; P04156; 370,000 compounds, 0.43% hits; AID 720596; cell surface PrPC, TR-FRET read-out; inhibition, % at 13.8 µM; in the data active means inhibition above about 24%; further: 0% = median of the test wells and 100% = reference compound wells
PrP UTR inh – inhibition of PrP 5' UTR reporter expression. cell-based PrP 5' UTR mRNA reporter, plate reader. 340,000 compounds, 0.35% hits. inhibition, % (no concentration beside the values); in the data active means inhibition above about 52%; further: 0 = median of the neutral control wells
RecA intein inh – Mtb RecA intein splicing inhibition | 290,000 compounds, 0.75% hits | P9WHJ3 | cell-free RecA intein splicing, fluorescence | AID 2221 | inhibition, % (no concentration beside the values); in the data active means inhibition above about 30%;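 further: 0% = vehicle wells and 100% = reference inhibitor control wells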
3CLpro inhibitor – SARS-CoV 3CLpro protease inhibition | P0C6X7 | 290,000 compounds, 0.14% hits | recombinant SARS-CoV 3CLpro, quenched FRET peptide cleavage | inhibition, % at 6 µM; in the data active means inhibition above about 12%
Mtb hypoxia inh – Mtb hypoxia fluorescent reporter inhibition; 300,000 compounds, 0.1% hits; AID 1159583; M. tuberculosis hypoxia-regulated fluorescent reporter, fluorescence; fluorescence inhibition, % (test concentration not listed); in the data active means fluorescence inhibition mostly above about 23%, no sharp cut-off; inactive means mostly below about 17%
PrPC confirm – confirmation of inhibitors of cell surface human prion protein | shares compounds with PrPC TRFRET | cell surface PrPC level, TR-FRET | inhibition, % at 13.8 µM | 1,500 compounds, 65% hits | AID 743200; in the data active means inhibition above about 25%
LD9 cytotox – LD9 cell cytotoxicity, PrPc inhibitor counter-screen; shares compounds with PrPC TRFRET; LD9 cells cytotoxicity, luminescence viability; inhibition, % at 13.8 µM; 1,500 compounds, 29% hits; in the data active means inhibition above about 9.5%
Numbers without * were called inactive; x = no result given. Compounds with a hit are over-represented: about 1.4% of the library has one in this group of screens.

SMILES | BJeLR viability | PrPC TRFRET | PrP UTR inh | RecA intein inh | 3CLpro inhibitor | Mtb hypoxia inh | PrPC confirm | LD9 cytotox
CC1OC(OC2CC[C@@]3(C)C(CC[C@]4(C)C3C=CC3=C5CC(C)(C)CC[C@]5(CO)C(O)C[C@]34C)[C@]2(C)CO)C(O)C(OC2OC(CO)C(O)C(O)C2O)C1O (stereo not given in full) | x | x | x | x | x | -3 | x | x
Cc1ccc(S(=O)(=O)N2CCN(CC(O)c3ccccc3)CC2)cc1C (stereo not given) | -7 | 57* | -28 | 1 | -1 | 0 | 6 | -5
Cc1ccccc1-n1c(C)cc(C=NNC(=O)c2ccc(CN3CCOCC3)cc2)c1C | x | x | x | x | x | 9 | x | x
CC(CCN1C(Nc2ccccc2)=NCC1Cc1ccccc1)c1ccccc1 (stereo not given) | x | x | x | x | x | 3 | x | x
CC(C)Cc1ccc(C(C)C(=O)Nc2ccc(O)cc2)cc1 (stereo not given) | 2 | 28* | -3 | 6 | 3 | 11 | 21 | 0
Cc1ccc(-n2nc3c(=S)[nH]nc(C)c3c2C)cc1 | 15 | 111* | -11 | -1 | 2 | 13 | 122* | 0
Cc1ccc(NC(=O)CSc2ncnc3ccccc23)cc1S(=O)(=O)N1CCOCC1 | 11 | 61* | -2 | 0 | 1 | -1 | 55* | -11
Cc1csc(NC(=O)CSc2nc(C(C)C)nc3c2c(=O)n(C)c(=O)n3C)n1 | 0 | 27* | -8 | -1 | 0 | 7 | 20 | 8
CC1CCN(c2ccc(C(=O)Nc3ccc4c(c3)OCO4)cc2[N+](=O)[O-])CC1 | 7 | 74* | -6 | 7 | 2 | 12 | 77* | 4
Cc1nn(-c2ccccc2)c(N2CCCC2)c1/C=N/NC(=O)c1ccccc1O | 1 | 0 | -8 | -1 | -10 | x | x | x
CN1C(=O)C(C)(C)c2cc(S(=O)(=O)N3CCCC(C(=O)NCc4ccc(Cl)cc4)C3)ccc21 (stereo not given) | -5 | 41* | -39 | -1 | -1 | 0 | 45* | -2
CC(C)C[C@@H](CN1CCC[C@H]1CN1C(=O)C(=O)NC[C@@H]1Cc1ccccc1)N1C[C@H](Cc2ccc(O)cc2)N(CC2CCCCCC2)C(=O)C1=O | x | 26* | x | x | x | x | 24 | 1
CC[n+]1c(/C=C/C=C/c2ccc(N(C)C)cc2)sc2ccccc21 | 13 | -78 | 5 | -3 | -4 | 24 | x | x
CC1(C)OC2C(CO)OC(n3ccc(=O)[nH]c3=O)C2O1 (stereo not given) | x | x | x | x | x | 5 | x | x
O=C(O)CCS(=O)(=O)c1nc(-c2cccs2)cc(C(F)(F)F)n1 | 5 | 0 | x | 25 | -5 | 12 | x | x
Cn1cccc1/C=N\NC(=O)Cc1ccc(Br)c2ccccc12 | 7 | 31* | 6 | 0 | 4 | x | 35* | 0
CCC(C)Sc1ccc(C2N[C@@](C)(C(=O)OC)C3C(=O)N(CC)C(=O)C23)cc1 (stereo not given in full) | x | x | x | x | x | 18 | x | x
CC(=O)Nc1cccc(C(C)=NNC(=O)c2ccc(CN3CCOCC3)cc2)c1 | x | x | x | x | x | 7 | x | x
C#CCOc1ccc(/C=C2/C(=O)N(c3ccc(S(N)(=O)=O)cc3)N=C2C)cc1OC | x | 2 | x | x | x | x | x | x
CC(=O)CSc1nc(-c2cccs2)c(C#N)c(=O)[nH]1 | -4 | 91* | -10 | 1 | 0 | 1 | 99* | -5
CCC(C)C(NC(=O)CCCNC(=O)CCC(=O)OC1O[C@H]2OC3(C)CC[C@H]4[C@H](C)CCC(C1C)C24OO3)C(=O)O (stereo not given in full) | 2 | 28* | -14 | 1 | 3 | x | 31* | 22*
CCCc1ccc(C(=O)NNC(=O)c2ccc(Cl)cc2)cc1 | -2 | 4 | -22 | -1 | -3 | -9 | x | x
COC(=O)c1cccc(Nc2c3c(nc4ccccc24)CCC3)c1 | 50 | 29* | -28 | 4 | 1 | 16 | 30* | 12*
Cc1ccc2nc3c(c(Nc4cccc(O)c4)c2c1)CCC3 | 10 | 25* | -18 | 3 | -2 | 1 | 16 | 16*
CS(=O)(=O)c1cccc(C(=O)Nc2cccc(-c3nc4ccccc4[nH]3)c2)c1 | 1 | 129* | -14 | -4 | -3 | 2 | -4 | 20*
SMILES | BJeLR viability | PrPC TRFRET | PrP UTR inh | RecA intein inh | 3CLpro inhibitor | Mtb hypoxia inh | PrPC confirm | LD9 cytotox
CN1CCN(C(=O)C2=CC(c3ccc(C(F)(F)F)cc3)CC(OCc3ccc(CO)cc3)O2)CC1 (stereo not given) | x | x | x | x | x | 4 | x | x
N#CC(=NNc1ccc(F)cc1)C(=O)C1CC1 | x | x | x | x | x | -5 | x | x
Cc1ccc(C(=O)Nc2ccc(CC(=O)O)cc2)o1 | -3 | -5 | -21 | 0 | 0 | 1 | x | x
O=C(O)C(=Cc1ccccc1[N+](=O)[O-])c1ccc2c(c1)OCO2 | x | 27* | x | x | x | x | 0 | -7
O=C(COc1ccc(Br)cc1)NN=C1SCC(=O)N1Cc1ccco1 | x | x | x | x | x | -3 | x | x
CSc1ccccc1-c1n[nH]c(=S)o1 | 6 | 66* | -22 | -1 | -4 | 14 | 83* | -7
O=S(=O)(c1ccc(F)cc1)N1CCN(c2ncnc3c2cnn3-c2ccccc2)CC1 | 4 | 5 | -1 | -2 | -4 | 5 | x | x
CCOC(=O)N1CCN(C(=O)/C(=C/c2ccc(OC)c(OC)c2)NC(=O)c2ccccc2)CC1 | 6 | 29* | -33 | -1 | -6 | 5 | -1 | -4
C#Cc1ccc(C2C=C(C(=O)OCC=C)OC(OCC)C2CCCO)cc1 (stereo not given) | x | x | x | x | x | 7 | x | x
COCCN=c1scc(-c2cc(OC)ccc2OC)n1N=Cc1c[nH]c2ccccc12 | x | x | x | x | x | 4 | x | x
CC(=O)[C@H]1[C@H](CCc2ccccc2)NC(=O)N(Cc2ccccc2)[C@@H]1C | -9 | -1 | -52 | -3 | x | x | x | x
CC(O)CC(=O)OC[C@]12CC[C@H]3[C@@](C)(CC[C@H]4C(C)(C)CCC[C@]34C)[C@@H]1CC(C1=CC(=O)OC1O)O2 (stereo not given in full) | x | 34* | x | x | x | x | 26* | 64*
Cc1cc(C)cc(NC(=O)C2CCCN2S(=O)(=O)c2ccc3c(c2)C(C)(C)C(=O)N3C)c1 (stereo not given) | -2 | 37* | -28 | 3 | 0 | x | 19 | -4
CC(C)Sc1nc(N)nc(-c2cccs2)c1C#N | -2 | 30* | -55 | 14 | 9 | x | 41* | 3
CC(=NOC(=O)C1CC1)C1CC1c1ccc(F)cc1 (stereo not given) | x | x | x | x | x | 8 | x | x
CC(NC(=O)c1cc(COc2ccc3ncccc3c2)on1)c1ccc(F)cc1 (stereo not given) | 8 | 33* | -1 | 1 | 5 | -1 | 34* | 11*
Cc1cc(Br)c(OCc2ccc(C(=O)N/N=C/c3ccc[nH]3)cc2)c(Br)c1 | x | 26* | 36 | x | x | x | 52* | 65*
CN1CCN(C2CCN(Cc3ccc(O)c4ncccc34)CC2)CC1 | x | 34* | -11 | x | x | 4 | 2 | -6
CCn1c(SCC(=O)Nc2ccccc2C)nc2nc3c(cc2c1=O)COC(C)(C)C3 | 10 | -3 | -26 | 0 | 7 | 11 | x | x
CC(=NNc1nc2ccccc2o1)c1cc2ccccc2cn1 | x | 27* | 17 | x | x | x | 32* | 49*

Compound activity as filed in PubChem.
